PubChem BioAssay (EPA / NIEHS)
Active and inactive are the calls of the source. Rule for the calls: active = hit-call score of the fitted dose curve at least 0.9, where 1 is the maximum; inactive = score below 0.9.

Read-out: Pselectin, SELP (gene 6403)
Test: BSK_4H_Pselectin: BioMAP Diversity Plus: 4H Assay for Pselectin Biomarker Activity (AID 2283026)
Conditions: primary human endothelial cells (HUVEC); actives raise or lower the signal
In short: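 ELISA of surface P-selectin on HUVEC, 24 h after dosing, with parallel SRB staining (0.1% after 10% TCA fixation, 560 nm) for overt cytotoxicity. Activity fitted in both directions relative to DMSO.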

| Structure (SMILES) | outcome |
| --- | --- |
| CS(=O)(=O)OCCCCOS(C)(=O)=O | inactive |
| CCN(CC)C(=O)N(CC)CC | inactive |
| Cc1cc(CCC(=O)OCCOCCOCCOC(=O)CCc2cc(C)c(O)c(C(C)(C)C)c2)cc(C(C)(C)C)c1O | inactive |
| CN(C)C(=S)SC(=S)N(C)C | inactive |
| C=C(C)C(=O)OCCOCCOCCOCCOC(=O)C(=C)C | inactive |
| IC(I)I | inactive |

Read-out: not listed separately
Test: BSK_BE3C_SRB: Viability Assessment in the BioMAP Diversity Plus: BE3C Assay (AID 2283028)
Conditions: primary human bronchial epithelial cells
In short: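 Primary human bronchial epithelium; chemical dosing, 24 h; 10% TCA fix, 0.1% SRB stain, A560; bidirectional fit vs DMSO baseline.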

| Structure (SMILES) | outcome |
| --- | --- |
| CS(=O)(=O)OCCCCOS(C)(=O)=O | inactive |
| CCN(CC)C(=O)N(CC)CC | inactive |
| Cc1cc(CCC(=O)OCCOCCOCCOC(=O)CCc2cc(C)c(O)c(C(C)(C)C)c2)cc(C(C)(C)C)c1O | inactive |
| CN(C)C(=S)SC(=S)N(C)C | inactive |
| C=C(C)C(=O)OCCOCCOCCOCCOC(=O)C(=C)C | inactive |
| IC(I)I | inactive |
